In PubChem BioAssay AID624168 (Sanford-Burnham Center for Chemical Genomics, 2012):
Hit rate of the full screen: of about 360,000 compounds, about 800 (0.22%) were called active.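 How the source made its calls: active means activation of at least 8% versus controls, or a plate z-score of at least 8; inactive means the rest.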 The entries come from a sample that favours actives as a whole.

Test: compounds raising alpha-dystroglycan glycosylation – uHTS, Pro5-aDG cells, AlphaScreen, primary screen (AID 624168);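 further: Pro5 are CHO cells carrying HIG-tagged alpha-DG that lacks glycosylation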
Conditions: alpha-DG glycosylation AlphaScreen (IIH6), at 10 µM, stronger effect = higher value, 0% Pro5, 100% B10-LARGE cell signal

**Q.** With `CCc1ccccc1S(=O)(=O)Cc1ccc(C(=O)NCCc2ccccc2)o1` as the compound, how does the activation read?
**A.** 13% (active)

**Q.** Which activation does the source give for `Cc1cc(C)c(NC(=S)N2CCCC2C(=O)O)c(C)c1` (configuration not stated) here?
**A.** 0.5% (inactive)

**Q.** With `COc1ccc(C2c3[nH]c4ccccc4c3C[C@H]3C(=O)N(CC(C)C)CC(=O)N23)c(OC)c1` (some centres not stated) as the compound, how does the activation read?
**A.** 0.3% (inactive)

**Q.** Which activation does the source give for `c1ccc2c(C[n+]3csc4ccccc43)cccc2c1` here?
**A.** -0.1% (inactive)

**Q.** With `Cc1ccc(NC(=O)CN(C)CC(=O)Nc2cccc(F)c2)cc1[N+](=O)[O-]` as the compound, how does the activation read?
**A.** 10% (active)

**Q.** With `Cc1ccc(Nc2cc(=O)n(C3CCCCC3)c(=O)[nH]2)cc1C` as the compound, how does the activation read?
**A.** 0.5% (inactive)

**Q.** With `Cc1ccc(CSc2ccc(S(=O)(=O)N3CCCCC3)cn2)cc1` as the compound, how does the activation read?
**A.** 0.2% (inactive)

**Q.** With `O=C1OCCOC2CCCc3oc(-c4ccccc4)c1c32` (configuration not stated) as the compound, how does the activation read?
**A.** 0.5% (inactive)

**Q.** Which activation does the source give for `CC1(C)CC(=O)C=C(NC2CC(C)(C)NC(C)(C)C2)C1` here?
**A.** -0.2% (inactive)

**Q.** For `O=C1C(=O)N(c2ccccc2)c2ccccc21`, which activation is on record?
**A.** 2.6% (inactive)

**Q.** With `CCOc1cc(CNCCN(C)C)c(Cl)cc1OCC(=O)NCCc1ccccc1` as the compound, how does the activation read?
**A.** 0.7% (inactive)

**Q.** With `Cc1cccn2c(=O)nc(SCC(=O)NCc3ccccc3Cl)nc12` as the compound, how does the activation read?
**A.** 0.1% (inactive)

**Q.** For `Cc1cc(C)c(S(=O)(=O)n2cc(C(C)C(N)C(=O)O)c3ccccc32)c(C)c1` (configuration not stated), which activation is on record?
**A.** -0.2% (inactive)

**Q.** For `CC(C)(C)c1cc(C(=O)N/N=C/c2ccc([N+](=O)[O-])s2)n[nH]1`, which activation is on record?
**A.** 2.7% (active)

**Q.** Which activation does the source give for `Clc1cc(NC2CCCCC2)ncn1` here?
**A.** 0.2% (inactive)

**Q.** Which activation does the source give for `c1ccc2cc3c(NCCN4CCOCC4)ccnc3cc2c1` here?
**A.** 9% (active)

**Q.** With `O=S(=O)(N1CCCCC1)N1CCNCC1` as the compound, how does the activation read?
**A.** 0% (inactive)

**Q.** For `CC(C)(C)OC(=O)N1CCC(C(=O)NNC(=O)c2ccc(Cl)cc2Cl)CC1`, which activation is on record?
**A.** 0.1% (inactive)

**Q.** For `Cc1nc(N)nc(Cl)c1CCC1OCCO1`, which activation is on record?
**A.** 0.5% (inactive)

**Q.** With `O=C(O)c1ccccc1-c1cccc2nncn12` as the compound, how does the activation read?
**A.** 0.1% (inactive)

**Q.** For `CCc1cccc(C)c1NC(=O)COC(=O)CC1CCCC1`, which activation is on record?
**A.** 0.2% (inactive)

**Q.** For `Cc1nnc(NC(=O)CCC(=O)N2CCC(C)CC2)s1`, which activation is on record?
**A.** -0.2% (inactive)

**Q.** Which activation does the source give for `Cc1ccc(C(=O)C(=S)N2CCOCC2)cc1` here?
**A.** 0% (inactive)

**Q.** For `COc1ccc(CC(NC(C)=O)C(=O)NC2CCN(C(=O)c3ccc(OC)c(OC)c3)CC2)cc1OC` (configuration not stated), which activation is on record?
**A.** -0.3% (inactive)

**Q.** Which activation does the source give for `CN(C)CCCNC(=O)/C=C/c1ccc(OCc2c(F)cccc2Cl)cc1` here?
**A.** 13.4% (active)

**Q.** For `O=S(=O)(Nc1ccc(O)c2ccccc12)c1ccc(OC(F)(F)F)cc1`, which activation is on record?
**A.** 2.6% (active)

**Q.** With `C[N+]1(CC(O)COc2ccccc2)CCN(C(=O)c2ccc([N+](=O)[O-])cc2)CC1` (configuration not stated) as the compound, how does the activation read?
**A.** -0.2% (inactive)

**Q.** For `CC(NCc1ccccc1OC1CCCC1)c1ccccc1` (configuration not stated), which activation is on record?
**A.** 0.5% (inactive)

**Q.** With `COc1cccc(-c2nnc(NC(=O)c3ccc(S(=O)(=O)N(CC(C)C)CC(C)C)cc3)o2)c1` as the compound, how does the activation read?
**A.** 6.1% (active)

**Q.** With `CCc1noc(C)c1C(=O)N1CCCSC1=Nc1ccccc1OC` as the compound, how does the activation read?
**A.** -0.1% (inactive)

**Q.** For `O=C(Nc1ccccc1F)c1cc(S(=O)(=O)N2CCCCC2)cs1`, which activation is on record?
**A.** 0% (inactive)

**Q.** For `CCOC(=O)c1ccc(NC(=O)CS(=O)(=O)c2cn(CC)c3ccccc23)cc1`, which activation is on record?
**A.** -0.1% (inactive)

**Q.** For `COCCCC1CCN(C(=O)C2CCC(=O)N(C3CCCCCC3)C2)CC1` (configuration not stated), which activation is on record?
**A.** -0.3% (inactive)

**Q.** For `COc1ccccc1N1CC(C(=O)Nc2nnc(SCC(=O)NCC3CCCO3)s2)CC1=O` (configuration not stated), which activation is on record?
**A.** -0.1% (inactive)

**Q.** Which activation does the source give for `Cc1ccc(-c2ccc(CN3C(C(C)C)C(=O)N(Cc4cn(CCC5OCCCO5)nn4)CCS3(=O)=O)cc2)cc1` (configuration not stated) here?
**A.** 0.4% (inactive)

**Q.** For `CCNC(=O)NC(=O)C(C)OC(=O)c1cc(S(=O)(=O)N2CCCCCC2)ccc1OC` (configuration not stated), which activation is on record?
**A.** 0% (inactive)

**Q.** Which activation does the source give for `COc1ccccc1N1CCN(C(=O)c2cc(=O)c3cc(C)cc(C)c3o2)CC1` here?
**A.** -0.2% (inactive)

**Q.** For `CN1CCN(S(=O)(=O)c2cccc(C(=O)Nc3cccc(S(N)(=O)=O)c3)c2)CC1`, which activation is on record?
**A.** -0.1% (inactive)

**Q.** Which activation does the source give for `CN1CCCc2cc(C#N)c(=O)[nH]c21` here?
**A.** 0% (inactive)

**Q.** For `OC(CN=c1sc2ccccc2n1CC(O)COc1ccccc1)COc1ccccc1` (configuration not stated), which activation is on record?
**A.** 0.6% (inactive)

**Q.** For `CCOC(=O)C1(CCOc2ccccc2)CCN(C(=O)c2cncs2)CC1`, which activation is on record?
**A.** 0.1% (inactive)

**Q.** For `COc1ccc(C2(CNC(=O)Cc3ccc(OC)c(OC)c3)CCCC2)cc1`, which activation is on record?
**A.** -0.3% (inactive)

**Q.** For `CN1CCN(S(=O)(=O)c2cccc(C(=O)Nc3sccc3C#N)c2)CC1`, which activation is on record?
**A.** 8.2% (active)

**Q.** Which activation does the source give for `CC(C)Oc1cc(F)ccc1-c1cc(C(=O)Nc2ccc(F)cc2)[nH]n1` here?
**A.** 0% (inactive)

**Q.** With `CC1=CCC2C(=O)N(c3cccc(C(=O)NC(C)c4ccccc4)c3)C(=O)C2C1` (configuration not stated) as the compound, how does the activation read?
**A.** 0% (inactive)

**Q.** For `Cc1cccc2cc(CN(Cc3cccs3)C(=S)NCc3ccco3)c(=O)[nH]c12`, which activation is on record?
**A.** 0% (inactive)

**Q.** With `CCCS(=O)(=O)N1CCC(CCOc2ccccc2)(C(=O)OCC)CC1` as the compound, how does the activation read?
**A.** -0.1% (inactive)
